Hits are enriched below; roughly 3.9% of the tested compounds scored in any of these assays.
CCHF vOTU inh-1: CCHFV vOTU protease inhibitors, primary screen, biochemical, Pep-AMC substrate, fluorescence | inhibition, % at 11.5 µM | 0.55% of 370,000 active | Crimean-Congo hemorrhagic fever virus L polyprotein viral ovarian tumor (vOTU) protease … | AID 651958, 2012; also: 0% = vehicle wells with enzyme and 100% = no enzyme wells
Vc quorum ag: inducers of Vibrio cholerae quorum light production without autoinducers, primary screen, BH1578 luxS cqsA deficient, single point. V. cholerae BH1578 lux reporter, luminescence, 6 h. activation, % at 18.7 µM. 0.16% of 350,000 active. AID 588436, 2011; in the data active = activation mostly above about 9.7%, no sharp cut-off
GDH-TPI counter: GDH-TPI coupling enzyme inhibitors, primary screen, artefact control for M. tuberculosis FBA inhibitor project, biochemical, absorbance, full deck; 1.2% of 360,000 active; GDH-TPI coupled enzyme counterscreen, NADH absorbance; inhibition, % at 4.8 µM;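 also: 0% = DMSO wells and 100% = wells lacking the enzyme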
FBA Mtb inh: Mtb FBA enzyme inhibitors, primary screen, biochemical, fluorescence, strain H37Rv; Fructose-bisphosphate aldolase (Mycobacterium tuberculosis (strain ATCC 25618 / H37Rv)), …; purified M. tuberculosis FBA, fluorescence read-out; inhibition, % at 1 µM; 2.3% of 360,000 active; AID 588726, 2011; in the data active = inhibition above about 27%;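 also: 0% = vehicle and 100% = reference inhibitor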
Target sequence (P9WQA3 whole entry, looked up): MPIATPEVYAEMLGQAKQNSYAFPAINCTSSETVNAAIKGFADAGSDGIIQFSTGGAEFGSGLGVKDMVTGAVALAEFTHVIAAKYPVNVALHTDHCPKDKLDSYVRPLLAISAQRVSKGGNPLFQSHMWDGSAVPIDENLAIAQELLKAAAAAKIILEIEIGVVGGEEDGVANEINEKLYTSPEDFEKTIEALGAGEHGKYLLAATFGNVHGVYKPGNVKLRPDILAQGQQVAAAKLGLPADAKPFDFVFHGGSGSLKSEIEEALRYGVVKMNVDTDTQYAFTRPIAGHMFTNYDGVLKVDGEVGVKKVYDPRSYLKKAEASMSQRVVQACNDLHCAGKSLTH
CCHF vOTU inh-2: CCHFV vOTU protease inhibitors, confirmation, biochemical, Pep-AMC substrate, fluorescence. shares compounds with CCHF vOTU inh-1. Recombinant CCHFV vOTU. inhibition, % at 11.5 µM. 17% of 1,900 active. AID 686976, 2013
* hit, by the source's call; i = inactive; x = no result given. Rule as the data show it, unless noted: active = inhibition above about 30%; inactive = the rest.

SMILES | CCHF vOTU inh-1 | Vc quorum ag | GDH-TPI counter | FBA Mtb inh | CCHF vOTU inh-2
Cc1ccc(OCc2nnnn2-c2ccccc2)cc1 | -0.4 | -0.2 | 3.7 | 5.4 | x
CN(C)C(=O)COC(=O)/C=C/c1cn(-c2ccccc2)nc1-c1cccs1 | -12.7 | 1.3 | -2.5 | 8.6 | x
CC1(C(=O)Nc2cccc(OC(F)(F)F)c2)Cc2c(-c3cccc(C(F)(F)F)c3)ccnc2O1 (stereo not given) | 40.5* | 0.5 | -0.9 | -3.7 | -4.2
Cc1cccc(C(=O)N2CCN(c3ccc(N4CCOCC4)nn3)CC2)c1 | -23.2 | i | 0.7 | 20.9 | x
COc1cccc(C(=O)NC2CCN(CC(=O)NCc3ccccc3OC)CC2)c1 | 13.0 | i | 11.0 | -1.0 | x
CCn1nc(C)c(CNC(=O)CC2C(=O)NCCN2Cc2ccc(C)o2)c1C (stereo not given) | -8.6 | x | -3.9 | -1.2 | x
O=C(Cc1ccc(NC(=O)C2CCCN(C(=O)C3CC3)C2)cc1)Nc1ccc(C(=O)N2CCOCC2)cc1 (stereo not given) | -4.0 | 0.0 | 9.4 | -2.2 | x
Cc1onc(-c2ccccc2)c1C(=O)c1c[nH]c(C(=O)NCc2ccccn2)c1 | -12.8 | 0.5 | 3.1 | 5.1 | x
O=C(N/N=C/c1cc(Br)ccc1O)c1cccc(N2CCCC2=O)c1 | 31.6* | -0.3 | 27.3 | 5.4 | -15.0
O=C(COC(=O)C1CCN(c2ccc(C(F)(F)F)cn2)CC1)NCc1ccccc1 | 35.1* | i | -5.1 | 3.7 | -1.8
CC(C)(C)c1ccc(C(=O)NCc2ccccc2)cc1 | -2.9 | -0.2 | -6.3 | 1.6 | x
Cc1cccc(-n2c(O)c(C=Nc3ccccc3O)c3ccccc3c2=O)n1 | 4.8 | i | 9.5 | -15.1 | x
CS(=O)(=O)c1ccc2nc(NC(=O)c3ccccc3Cl)sc2c1 | -2.0 | i | 19.4 | -0.9 | x
CCC(Sc1nc2ccsc2c(=O)n1Cc1ccc(C(=O)O)cc1)C(=O)Nc1ccc(C)c(Cl)c1 (stereo not given) | 30.6* | -0.4 | 1.7 | 3.1 | 7.5
COc1cc(CCc2ccc3c(c2)OCO3)oc(=O)c1 | -5.2 | -0.8 | 13.7 | 2.3 | x
N#Cc1c(-c2cccs2)nc(SCC(=O)c2cccs2)[nH]c1=O | 31.4* | i | 12.0 | 0.8 | -3.3
COc1ccc(CCNc2oc(Cc3ccccc3)nc2C#N)cc1OC | 3.9 | -0.2 | -16.6 | -0.7 | x
COCC(=O)OC1CCn2c1nc1c2C(=O)C(C)=C(NC(C)=O)C1=O (stereo not given) | 99.8* | i | -0.5 | -0.5 | 99.7*
C=CCN1[C@@H](C)[C@H](c2ccccc2)Oc2cccc(N3CCCC3)c2S1(=O)=O | 1.4 | x | x | x | x
CN1CCN(C(=O)c2cc3c(s2)-c2ccccc2S(=O)(=O)C3)CC1 | 12.3 | -0.3 | 19.4 | -0.8 | x
NC(Cc1ccc(Cl)cc1)c1csc(NC(=O)Nc2ccccc2)n1 (stereo not given) | 2.5 | -1.1 | 7.1 | -2.6 | x
O=C1CCC(=O)N1CN(Cc1ccco1)CN1C(=O)CCC1=O | 16.6 | -7.7 | 7.1 | 1.5 | x
CCC1(CC)NC(=O)N(CC(=O)OC(C)C(=O)Nc2cc([N+](=O)[O-])ccc2OC)C1=O (stereo not given) | 30.5* | -1.0 | 24.7 | -2.3 | -4.6
CCOc1cc2[nH]c(=S)n(Cc3ccc(C(=O)NCCN(CC)CC)cc3)c(=O)c2cc1OCC | -6.4 | i | 16.0 | 1.9 | x
CC(=O)NCC(=O)OCC(=O)Nc1ccc(C(C)=O)cc1 | 2.2 | -7.1 | 3.5 | -2.6 | x
SMILES | CCHF vOTU inh-1 | Vc quorum ag | GDH-TPI counter | FBA Mtb inh | CCHF vOTU inh-2
CC(=O)c1c(C)[nH]c(C(=O)OCC(=O)NNC(=O)c2ccc([N+](=O)[O-])cc2)c1C | 35.3* | -0.8 | 15.1 | -0.8 | -11.6
CC(=O)Oc1ccc(-c2csc(Nc3cccc(C)n3)n2)cc1 | 0.8 | -1.2 | 2.5 | 0.7 | x
c1cc2c3c(cccc3c1)NC1(CCCCC1)N2 | 29.5* | i | 12.8 | -2.0 | 16.8
COc1ccc(/C=N/Nc2nnc(C)n2N)cc1OC | 91.2* | -1.1 | 5.7 | -9.2 | 3.8
Cc1ccc(CNS(=O)(=O)CCNC(=O)c2ccc3c(c2)OCO3)cc1 | -1.9 | -0.5 | 5.0 | 4.0 | x
COc1ccc(/C=N/Nc2nnc(C)n2N)cc1OC(C)=O | 93.0* | i | 1.3 | -3.4 | -14.0
O=C(Nc1ccc(Cl)cn1)c1cccc(S(=O)(=O)N2CCCCCC2)c1 | 2.4 | -4.0 | -1.3 | 0.0 | x
CCCS(=O)(=O)N1CCCC(C(=O)c2ccccc2OC)C1 (stereo not given) | 8.1 | 1.6 | 4.5 | 2.1 | x
COc1ccc(C2CC(C(F)(F)F)n3nc(C(=O)NCc4c(C)nn(C)c4C)c(Cl)c3N2)cc1 (stereo not given) | -10.9 | -7.7 | -10.2 | -0.7 | x
CCCCCCCCN1C(=O)[C@@H](CC(=O)N2CCN(C(=O)C3CC3)CC2)C[C@@]2(C(=O)OC)C1=C[C@H](C(C)(C)C)O[C@@H]2C | 37.7* | x | x | x | 28.6
COc1ccc(-c2nnc3sc(C(C)N4C(=O)c5ccccc5C4=O)nn23)cc1 (stereo not given) | -1.5 | -0.4 | 8.9 | -0.9 | x
CCSc1nc(=S)cc(C)[nH]1 | 31.3* | i | -2.6 | -0.1 | -25.3
Cc1ccc(/C=C/C(=O)Nc2nccs2)o1 | 51.1* | -0.5 | 51.6* | 0.5 | 1.6
CCCCCCCCN1C(=O)[C@@H](CC(=O)NCCCOCCCC)C[C@@]2(C(=O)OC)C1=C[C@H](C(C)C)O[C@@H]2C1CC1 | 35.3* | x | x | x | 36.9*
CC1(C)OC(c2ccccc2)=C/C(=C/C=C2C(=O)NC(=O)NC2=O)O1 | 30.3* | -0.3 | 3.9 | -13.8 | -1.1
CCOC(=O)CNc1nc(C(C)(C)C)nc2c1nnn2Cc1ccccc1Cl | -9.9 | -2.2 | 17.4 | -1.6 | x
CCCCCC(=O)N1C[C@H](n2cc(COC(=O)c3ccccc3)nn2)[C@@H](O)C[C@@H]1c1ccc(C)cc1 | 34.9* | i | 5.2 | -0.6 | 4.5
O=C(NCC1CCCO1)c1ccc(NC(=O)C2C3C=CC(C3)C2C(=O)O)cc1 (stereo not given) | -12.2 | -0.3 | 3.0 | 1.3 | x
O=C1OCCN1N=Cc1ccco1 | 0.9 | -1.0 | -1.8 | -2.5 | x
Cc1cc(C)nc(SCc2ccc(C(=O)N/N=C/c3ccccc3C(=O)O)cc2)n1 | -13.0 | -0.3 | -6.7 | 1.4 | x
CCn1c(=O)c(C(=O)NCCN2CCCCC2)c(O)c2ccccc21 | 34.2* | i | 5.5 | 1.4 | -12.2
COc1cc(NC(C)CCCN)c2ncccc2c1 (stereo not given) | 104.1* | -1.0 | 8.8 | -0.8 | 81.2*
CCOc1ccc2c(c1)C(C)=CC(C)(C)N2 | 39.6* | -0.1 | 1.4 | 5.6 | -104.6
COc1ccccc1CNS(=O)(=O)CCNC1CC1 | 8.7 | -0.4 | 0.5 | -3.3 | x
COc1cc(NS(=O)(=O)c2ccc(Nc3nc(-c4ccccc4)cs3)cc2)nc(OC)n1 | 36.5* | -0.3 | 14.3 | -3.1 | 15.0
CC(C)C1S/C(=N/N=C/c2cccs2)NC1=O (stereo not given) | 34.8* | -0.1 | 21.0 | -2.0 | -8.4
CN(C)c1cc(Cl)c2nonc2c1N | 70.8* | -0.2 | 6.1 | 0.4 | 3.0

Source: PubChem
